# FEN1 inh – blocks human flap endonuclease 1 | P39748 | 0.35% of 390,000 active | Potency, µM (series often up to 114 µM), for inactives: at the top dose activity change, negative = inhibition, actives largely listed as inhibitors | Recombinant FEN1 flap cleavage, fluorescence, 15 min; note: potency is the fitted concentration of half-maximal effect; % is set by controls: 0 for no effect and ±100 for the full control effect; nearly all actives have a fitted effect of over 65% in size
#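 Enzyme 10 nM, 15 min RT preincubation with compound; start with substrate 50 nM final; reads at 0 and 15 min; qHTS titration, four-parameter Hill fit.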
# Pol kappa inh-1 – blocks human DNA polymerase kappa activity; purified Pol kappa, fluorescent DNA synthesis assay, 10 min; Potency, µM (titrated, usually from 107 µM), for inactives: at the highest dose activity, negative = inhibition, most hits filed as inhibitors; 0.53% of 400,000 active; note: potency is the fitted concentration of half-maximal effect; % is set by controls: 0 for no effect and ±100 for the full control effect
#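 Fluorescent qHTS in 1536-well format: enzyme (10 nM) and compound sat 15 min at room temperature before 50 nM substrate (final) was added. Signal taken at 0 and 10 min; no-enzyme buffer wells were negative controls.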
# Pol iota inh – blocks human DNA polymerase iota activity. Q9UNA4. Pol iota fluorescent replication assay, 10 min. 1% of 390,000 active. Potency, µM (series often up to 115 µM), for the others: at the top dose activity, negative = inhibition, most hits filed as inhibitors; note: potency is the fitted concentration of half-maximal effect
# Target sequence (Q9UNA4 whole entry, looked up): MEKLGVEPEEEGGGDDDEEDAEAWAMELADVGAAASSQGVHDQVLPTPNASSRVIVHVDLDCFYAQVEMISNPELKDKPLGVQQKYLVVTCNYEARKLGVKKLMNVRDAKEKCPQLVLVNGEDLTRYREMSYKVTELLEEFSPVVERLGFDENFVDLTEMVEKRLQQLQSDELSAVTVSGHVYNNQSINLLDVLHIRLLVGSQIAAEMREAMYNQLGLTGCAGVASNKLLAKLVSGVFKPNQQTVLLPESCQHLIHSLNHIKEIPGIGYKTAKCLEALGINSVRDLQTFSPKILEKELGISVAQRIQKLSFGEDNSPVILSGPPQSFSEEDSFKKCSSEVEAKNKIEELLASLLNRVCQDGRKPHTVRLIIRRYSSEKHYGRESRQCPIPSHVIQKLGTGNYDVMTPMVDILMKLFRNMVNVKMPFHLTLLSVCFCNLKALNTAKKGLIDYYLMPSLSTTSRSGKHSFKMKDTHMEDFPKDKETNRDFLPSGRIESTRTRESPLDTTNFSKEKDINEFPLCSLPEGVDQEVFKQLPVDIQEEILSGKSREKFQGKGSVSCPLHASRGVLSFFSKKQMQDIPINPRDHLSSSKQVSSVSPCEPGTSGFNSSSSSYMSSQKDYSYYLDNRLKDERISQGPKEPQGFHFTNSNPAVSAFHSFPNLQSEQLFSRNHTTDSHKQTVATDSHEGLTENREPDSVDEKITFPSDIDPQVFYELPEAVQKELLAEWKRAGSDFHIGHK
#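 Pol iota at 10 nM preincubated 15 min with compounds at room temperature; reaction started with fluorescent substrate, 50 nM final. Fluorescence read kinetically at 0 and 10 min; buffer-only wells as negative control.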
# Tb PGK inh – T. brucei PGK inhibition. AID 602233. Potency, µM (top dose mostly 57.5 µM), for the others: at the top dose activity change, negative = inhibition, hits mostly inhibitors. P07378. PGK/GAPDH coupled, Kinase-Glo luminescence, 60 min. 0.043% of 380,000 active; note: potency is the fitted concentration of half-maximal effect; % is set by controls: 0 for no effect and ±100 for the full control effect; nearly all actives have a fitted effect of over 60% in size
#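 Luminescent ATP detection (Kinase-Glo Plus) follows a 60-minute room-temperature incubation, with wells lacking PGK as controls. Buffer: 100 mM TEA (pH 7.6), 5 mM MgCl2, 0.01% Tween-20. Coupling enzyme GAPDH (100 nM final) supplies unstable 1,3-BPG in-well.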
# Pol eta inh-1 – DNA polymerase eta (human) inhibition; Q9Y253; recombinant Pol eta, fluorescent DNA replication assay; Potency, µM (series often up to 114 µM), for the others: top-dose activity change, negative = inhibition, most hits filed as inhibitors; 1.2% of 390,000 active; note: potency is the fitted concentration of half-maximal effect; % is set by controls: 0 for no effect and ±100 for the full control effect
#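 Fluorescent replication assay: 50 nM final substrate added after a 15 min room-temperature compound preincubation with 10 nM enzyme. Signal taken at 0 min and again at 10 min.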
# POLB inh – blocks human DNA polymerase beta activity; 1.3% of 340,000 active; Pol beta primer extension/strand displacement, fluorescence kinetic; P06746; Potency, µM (titrated, usually from 114 µM), inactives show at the highest dose activity change, negative = inhibition, actives largely listed as inhibitors; AID 485314; note: potency is the fitted concentration of half-maximal effect; % is set by controls: 0 for no effect and ±100 for the full control effect
#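 Curves were derived by four-parameter Hill fits of normalized qHTS data. The kinetic fluorescent primer-extension read was taken at 0 and 10 min after 50 nM substrate, following a 15 min room-temperature preincubation of 10 nM enzyme with compounds.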
# GALK confirm – confirmation of human galactokinase (GALK) inhibitors | shares compounds with Pol eta inh-1 | purified GALK, Kinase-Glo ATP depletion luminescence | Potency, µM (doses to about 115 µM), for inactives: top-dose activity, negative = inhibition, usual class: inhibitors | 70% of 150 active | AID 2015
# Redox cycling – counter-screen for GALK inhibitors: redox cycling H2O2 generation; shares compounds with Pol eta inh-1; Phenol red-HRP H2O2 redox cycling, absorbance 600 nm; Potency, µM (highest dose often 115 µM), for the others: at the top dose activity change, negative = H2O2 signal, hits mostly inhibitors; 40% of 150 active
# HEK293 viability – reduces HEK-293 cell viability in GALK counter-screen; shares compounds with Pol eta inh-1; HEK-293 viability, ATP luminescence (CellTiter-Glo), 24/48 h; Potency, µM (series often up to 46.1 µM), inactives show top-dose activity change, negative = cytotoxicity, actives largely listed as inhibitors; 10% of 170 active; note: potency is the fitted concentration of half-maximal effect; % is set by controls: 0 for no effect and ±100 for the full control effect
# Pol kappa inh-2 – Pol kappa (human) inhibition, cherry-pick confirmation | shares compounds with Pol eta inh-1 | purified Pol-kappa, fluorescent strand-displacement substrate | Potency, µM, most hits filed as inhibitors | 76% of 920 active | AID 720501; note: potency is the fitted concentration of half-maximal effect
# Pol eta inh-2 – Pol eta (human) inhibition, cherry-pick confirmation | Potency, µM, hits mostly inhibitors | Pol eta primer extension, TAMRA/BHQ fluorescence, 10 min | shares compounds with Pol eta inh-1 | 64% of 2,600 active; note: potency is the fitted concentration of half-maximal effect
# Starred values were filed as active, the others as inactive; i = inactive; ? = inconclusive; . = not tested or not shown; [ ] = remark or other dose. Shown are actives, neighbours in structure and some others; about 2.4% of the full set was active somewhere. Calls come from the whole dose curve; as a rule, active = well fitted curve in the direction sought with a large enough effect; inconclusive = small, poorly fitted or top-dose-only effect, or another doubt; inactive = no such curve, though single readings can be large; an effect the other way counts as inactive or inconclusive.
SMILES,FEN1 inh,Pol kappa inh-1,Pol iota inh,Tb PGK inh,Pol eta inh-1,POLB inh,Pol eta inh-2,others
CC(=O)/C(N=Nc1ccc(C(=O)O)cc1[N+](=O)[O-])=C(\C)O,-5.4%,?,50.1µM*,-26.9%,11.2µM*,?,?,
Cc1noc(NS(=O)(=O)c2ccc(NC(=O)c3ccoc3C)cc2)c1C,-3.4%,?,39.8µM*,-10.0%,10µM*,?,?,
COc1ccc(NC2CCCN(C(=O)CCN3CCCO3)C2)cc1 (configuration not stated),3.1%,-4.2%,38.3%,-2.1%,-10.2%,1.4%,.,
Cc1oc(-c2ccccc2F)nc1CS(=O)CC(=O)NCc1ccc(Cl)cc1 (configuration not stated),-12.6%,0.0%,32.0%,-5.2%,-17.8%,-2.9%,.,
O=C(O)c1cn[nH]c1-c1cccc([N+](=O)[O-])c1,-14.5%,?,25.1µM*,-9.0%,20µM*,-14.8%,67.5*,
Cn1c2ccccc2c2cc(/C=N/NC(=O)c3cc(O)cc(O)c3)ccc21,39.8µM*,?,28.2µM*,?,22.4µM*,89.1µM*,53.6*,Pol kappa inh-2=47.4*
CC(=O)N(c1ccc(Cl)cc1)C1SC(=O)N(c2ccccc2)C1=O (configuration not stated),-11.2%,0.3%,?,.,.,.,.,
N#Cc1ccccc1OCC(=O)NC(=O)NCc1ccco1,7.8%,-39.2%,?,-5.9%,39.8µM*,-29.4%,?,
O=C(Nc1nc2c(F)cccc2s1)c1ccc([N+](=O)[O-])o1,-1.4%,-19.3%,-28.1%,-1.4%,5.4%,5.8%,.,
Cc1cc(C)cc(NS(=O)(=O)c2ccc3[nH]cc(C(=O)N4CCc5ccccc54)c(=O)c3c2)c1,0.5%,-2.1%,?,i,?,0.8%,.,
NS(=O)(=O)c1ccc(N=Nc2c(=O)[nH]n3c(=O)c4c([nH]c23)CCCC4)cc1,?,-24.4%,34.9%,-12.3%,-24.6%,2.0%,.,
O=C(O)c1cc([N+](=O)[O-])cc2c1C=Cc1ccccc1O2,13.2%,?,?,-19.5%,28.2µM*,56.2µM*,.,Pol kappa inh-2=?
O=C(CCC(=O)c1cccs1)NNC(=O)c1ccccc1O,-3.7%,?,?,-4.5%,28.2µM*,.,?,
Fc1cccc(F)c1/C=C/c1ccc2ccccc2n1,-20.0%,-12.0%,-0.8%,-17.3%,-20.0%,16.8%[57.1 µM],.,
CCCCC1C(=O)CC[C@H]2[C@@H]1CC(=O)[C@@H]2C/C=C\CCCC(=O)O (some centres not stated),-6.1%,-26.0%,?,-8.8%,?,25.5%,?,
COc1ccc(C2Nc3ccc(NC(C)=O)cc3C(=O)N2Cc2cccc(Cl)c2)cc1COc1ccc(NC(C)=O)cc1 (configuration not stated),-21.9%,-6.0%,25.9%,.,.,.,.,
O=C1NN(c2cccc(Br)c2)C(=O)/C1=C/c1ccc(-c2cc([N+](=O)[O-])ccc2O)o1,?,79.4µM*,?,?,10µM*,?,30.1*,
COc1ccc(-n2c(=O)c3ccccc3n(Cc3ccc(F)cc3Cl)c2=O)cc1OC,17.8%,-2.4%,2.5%,i,-16.6%,5.3%,.,
Cc1ccc(/C=C2/SC(=S)N(c3ccc(S(=O)(=O)Nc4nccs4)cc3)C2=O)cc1,?,?,17.8µM*,-13.4%,39.8µM*,?,75.7*,
CC(=O)c1ccc(NC(=O)Nc2ccc3snnc3c2)cc1,?,-24.2%,89.1µM*,-10.6%,?,?,.,Pol kappa inh-2=?
Cc1nc2ccc(NC(=O)NCCO)cc2s1,9.6%,7.9%,?,i,-14.2%,21.3%,.,
CC(OC(=O)c1ccc(S(=O)(=O)NCc2ccco2)cc1)C(=O)Nc1ccc(Cl)cn1 (configuration not stated),-5.9%,-19.4%,?,-4.8%,?,?,67.5*,
CCOc1cc(/C=C2/C(=O)ON=C2C)cc(Br)c1O,10.7%,-5.6%,-25.5%,7.6%,?,3.1%,.,
COc1ccc(C2C(=O)N(C3CCC(C)CC3)CC(=O)N2CCC2=CCCCC2)cc1OC (configuration not stated),9.0%,-8.4%[60.1 µM],12.9%,10.0%,-8.2%,2.1%,.,
Nc1c(C=C2C=CC(=O)C=C2)c(=O)nc2sc(CC(=O)N3CCCCC3)nn12,-26.4%,-23.9%,?,-12.5%,39.8µM*,-19.5%,75.7*,

# Screening data deposited in PubChem by National Center for Advancing Translational Sciences (NCATS).
